# Reference: PubChem BioAssay (NCI)
# About 83,000 compounds went through this panel and 20% of them were active in at least one assay; those are over-represented in the sample as a whole.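 Cell lines were cultured in 96-well plates, exposed to a single compound concentration, and assessed for percent growth 48 hours later.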 A number with no mark means an inactive call. Active and inactive are the calls of the source. Rule for the calls: active = growth percent below 10; inactive = the rest.
# Experiments:
# Assay in all cases: NCI-60 one-dose screen, 48 h (100 = growth as untreated, 0 = no growth, -100 = all killed)
# Conditions in all cases: 10 µM unless noted
# [1] = test system: BT-549 breast
# [2] = test system: MDA-MB-435 melanoma
# [3] = test system: SW-620 colon
# [4] = test system: MCF7 breast
# [5] = test system: HCT-116 colon
# [6] = test system: HCC-2998 colon
# [7] = test system: KM12 colon
Structure (SMILES),growth [1],growth [2],growth [3],growth [4],growth [5],growth [6],growth [7]
COC(=O)c1ccc(NC(=S)N2CCc3ccc([N+](=O)[O-])cc3C2)cc1O,101%,111%,110%,92.7%,117%,110%,103%
CCCSc1nc(Nc2ccc(/C(C)=N\NC(N)=S)cc2)c(C#N)c(-c2ccc(OC)cc2)n1,82%,70.7%,103%,69.1%,45.3%,110%,84.7%
CC(O)C(NC(=O)C1CCCN1C(=O)CNC(=O)C1CC(=O)NCC(=O)NC(Cc2c[nH]c3ccccc23)C(=O)NC(Cc2ccc(O)cc2)C(=O)NCC(=O)NC(CO)C(=O)NC(CCC(N)=O)C(=O)NC(Cc2c[nH]c3ccccc23)C(=O)N1)C(=O)NCC(=O)NC(CCC(N)=O)C(=O)NC(CCCNC(=N)N)C(=O)NC(CC(=O)O)C(=O)O (stereo not given),115%,100%,102%,96.4%,97.4%,120%,105%
COc1ccc(/C=N/NC(=O)c2[nH]c3ccc(Br)cc3c2-c2ccccc2)s1,-15.9% (active),-21.4% (active),18.2%,6.97% (active),-19.9% (active),26.8%,3.72% (active)
COc1ccc(C(=O)/C=C/c2ccc(Oc3nc(NCCO)nc(N4CCOCC4)n3)c(OC)c2)cc1,90.9%,44.5%,0.395% (active),12.7%,10.6%,99.8%,28.9%
O=C(Oc1ccc2ccc(=O)oc2c1)c1ccc(Cl)cc1,101%,109%,102%,94%,98.5%,102%,108%
Cc1[nH]nc2ncc(C#Cc3cncc(C(=O)Nc4ccc(CN5CCN(C)CC5)c(C(F)(F)F)c4)c3)cc12,64.5%,13.1%,4.05% (active),43.8%,8.54% (active),44.4%,8.98% (active)
N#Cc1c(-c2ccc(F)cc2)nc2c(C#N)c(Nc3ccccc3)nn2c1N,109%,95.5%,106%,91.7%,105%,109%,97.9%
COc1ccc(/C=N/Nc2ccnc3cc(Cl)ccc23)cc1Cl,-79.8% (active),-84.1% (active),-89% (active),-12.2% (active),-89.4% (active),-39.9% (active),-88.6% (active)
CN1C(=O)N(c2ccccc2)C2N=C(N/N=C/c3ccccc3)SC21 (stereo not given),52.4%,-24.9% (active),15.2%,24%,22.5%,51.5%,22%
C#Cc1nc(C2=C(C)C(=O)/C(=N/OC(C)=O)C2)cs1,95%,94.8%,110%,68.4%,78.4%,117%,46.8%
COc1cc(OC)c(S(=O)(=O)NNC(=O)c2ccncc2)cc1C(=O)/C=C/c1ccc(C)cc1,6.18% (active),83.2%,74.8%,26.7%,9.81% (active),91.6%,54.8%
COc1cc(-c2ccc3ncnc(NC(C)c4ccccc4)c3c2)cnc1OC (stereo not given),32.6%,69.6%,69.2%,23.7%,76.8%,69.8%,75.3%
CCOC(=O)c1c(Nc2ccccc2)nn2c(N)c(C#N)c(-c3ccc(F)cc3)nc12,98.7%,81.2%,86.5%,67.6%,87.4%,110%,87.3%
C/C(=N/NC(N)=S)c1ccc(Nc2nc(SCC(C)C)nc(-c3ccc(F)cc3)c2C#N)cc1,55.8%,13.1%,4.45% (active),0.17% (active),3.84% (active),34.8%,23.5%
Nc1nc(N)c2c(n1)NC(c1ccc(F)cc1)CC(c1ccc(Nc3nc(NCCO)nc(Nc4ccc(Cl)cc4)n3)cc1)=N2 (stereo not given),42.7%,-71.4% (active),-52.8% (active),-66.5% (active),-67.4% (active),-80.4% (active),-16.9% (active)
COc1ccc(-c2csc(N/N=C/c3c(-c4ccc(S(C)(=O)=O)cc4)nc4ccccn34)n2)cc1,115%,101%,107%,89.1%,104%,115%,103%
COc1ccc(C(=O)/C=C/c2ccc(OCc3ccc(C)cc3)c(OC)c2)cc1OC,73.2%,82.6%,45.5%,25.9%,25.3%,91.1%,51.5%
COc1ccc(/C=C2\SC(=Nc3cc(C)on3)NC2=O)cc1,88.1%,104%,99%,89.2%,96.1%,108%,108%
CC(C)(C)Nc1nc2c(OCCc3ccccc3)cccn2c1-c1ccc(O)cc1,85.4%,72.5%,69%,45.4%,38.2%,52.2%,38.2%
O=C(CN1CCOCC1)NNc1ncnc2ccccc12,100%,91.7%,-26% (active),64.6%,81.7%,114%,97.1%
OC1CCN(CCCOc2c3ccccc3nc3c2oc2ccccc23)CC1,7.19% (active),-10.5% (active),1.37% (active),0.978% (active),3.79% (active),-12.4% (active),5.22% (active)
Clc1ccc2c(NCCCn3ccnc3)c3oc4ccccc4c3nc2c1,81.2%,32.2%,21.5%,18.2%,14%,40.8%,30.1%
CCN1C(=S)N(CC)C2C1NN=C1SC(c3ccccc3)=CC(=O)N12 (stereo not given),106%,59%,111%,95.4%,104%,111%,94.3%
Cn1cc(-c2cc(N)n3nc(-c4cn(C)c5ccc(Br)cc45)cc3n2)c2cc(Br)ccc21,105%,30.8%,1.21% (active),1.35% (active),57%,82.5%,64.8%

Structure (SMILES),growth [1],growth [2],growth [3],growth [4],growth [5],growth [6],growth [7]
Nc1cc(-c2c[nH]c3ccc(Cl)cc23)nc2cc(-c3c[nH]c4ccc(Cl)cc34)nn12,87.5%,57.7%,15.7%,14.4%,27.7%,20.1%,12.7%
NS(=O)(=O)c1cccc(Nc2nc(SCC(=O)c3ccc(Cl)cc3)nc3ccccc23)c1,26.1%,77.6%,79.3%,65.6%,76.4%,112%,71.7%
COC(=O)C1CN(S(=O)(=O)/N=C2\NC(=O)NC2=C(Cl)Cl)C1,110%,107%,114%,34.1%,111%,121%,8.89% (active)
C#Cc1nc(C2=C(C)C(=N\O)/C(=N/O)C2)cs1,105%,93.7%,109%,72.5%,87.3%,113%,67.1%
CN(C)S(=O)(=O)c1oc(-c2ccccc2)nc1C#N,64.4%,78.9%,0.559% (active),39.4%,61.3%,108%,92.9%
Cc1sc2c(c1C)c(=O)nc1c(-c3nc(-c4ccc(F)cc4)no3)n[nH]n12,102%,105%,111%,89.7%,103%,104%,106%
C#C[C@]1(O)CC[C@H]2[C@@H]3CC=C4c5sc(-c6ccc(F)cn6)nc5CC[C@]4(C)[C@H]3CC[C@@]21C,7.85% (active),18.1%,16.1%,12.1%,18.1%,65.1%,13.9%
CCOC(=O)c1c(Nc2ccccc2)nn2c(-c3ccco3)c(C#N)cnc12,83.1%,93%,94.7%,83.2%,92.5%,112%,98.6%
Clc1ccc2oc3c(NCCCn4ccnc4)c4ccccc4nc3c2c1,76.9%,26.7%,16.9%,8.8% (active),11.2%,55.2%,30.9%
COc1cc2nc(-c3ccc(Cl)cc3)cc(OCCCNCC3CCCO3)c2cc1OC (stereo not given),87.7%,12.4%,54.3%,36%,25.1%,70.6%,39.8%
O=C(N/N=C/c1cccs1)c1[nH]c2ccc(Br)cc2c1-c1ccccc1,-14.2% (active),-26.1% (active),22.8%,8.78% (active),-33.7% (active),24.1%,6.37% (active)
N#Cc1c(-c2ccc(Cl)cc2)nc(SCc2ccccc2)nc1N1CCNCC1,90.5%,71.4%,-50.2% (active),8.71% (active),-74.3% (active),-37.3% (active),39.6%
CCN1CCN(S(=O)(=O)c2oc(-c3ccc(Cl)cc3)nc2C#N)CC1,93.6%,62.6%,-23.6% (active),31.3%,11.6%,115%,91.7%
N#Cc1c(-c2ccc(Cl)cc2)nc(SCc2ccc(F)cc2)nc1N1CCNCC1,101%,69.3%,-80.2% (active),-19.3% (active),-93.8% (active),-31.8% (active),33.6%
COc1ccc(-c2nc3ccc(-c4nnc(SCC(=O)Nc5ccc(C(C)=O)cc5)o4)cc3[nH]2)cc1,112%,102%,103%,77.1%,109%,111%,105%
N=C1CC(=O)NN1C(=O)CSc1nc2sc3c(c2c(=O)n1-c1ccc(Cl)cc1)CCCC3,102%,106%,98%,91.8%,99%,116%,104%
CS(=O)(=O)c1ccc(-c2nc3ccccn3c2/C=N/Nc2nc(-c3ccc(Cl)cc3)cs2)cc1,103%,96.8%,113%,91.6%,101%,125%,112%
Clc1ccc2c(NCCCN3CCOCC3)c3oc4ccc(Cl)cc4c3nc2c1,81.3%,69.6%,27.5%,22.2%,23.4%,10%,48.4%
CCCCN1C(=O)/C(=c2\sc3n(c2=O)C2C(NN=3)N(CC)C(=O)N2CC)c2cc(Cl)ccc21 (stereo not given),85%,6.07% (active),58.2%,27.5%,56.7%,101%,55.8%
NS(=O)(=O)c1ccc(Nc2nc(Nc3ccccc3)nc(-n3nc(-c4ccccc4)cc3-c3ccccc3)n2)cc1,52.7%,26.9%,38.2%,6.85% (active),10.5%,43.1%,9.22% (active)
CCOC(=O)c1csc(NC(=O)CSc2nc3sc4c(c3c(=O)n2-c2ccc(Cl)cc2)CCCC4)n1,99%,93.6%,103%,84.3%,105%,121%,109%
N#Cc1nc(-c2ccccc2)oc1N1CCC(CO)C1 (stereo not given),95.3%,95.7%,98.4%,49.8%,107%,115%,101%
C#Cc1nc(C2=C(C)C(OC(=O)CCC(=O)O)CC2)cs1 (stereo not given),102%,106%,113%,87.6%,114%,109%,79.2%
COc1cc(N=Cc2sc(Nc3nccs3)nc2O)cc(OC)c1OC,93.6%,87.9%,97.3%,71.5%,94.2%,111%,89.9%
COc1cc2nc(-c3ccc(C(F)(F)F)cc3)cc(OCCCNCC3CCCO3)c2cc1OC (stereo not given),66.3%,5.88% (active),16.3%,13%,22.6%,54.4%,27.3%
